# Experimental data as given in the supplement of paper PMC9177965.
# Where “and” joins values, the source holds several entries; their conditions need not be identical. Equal values may be shown once.
# Columns and labels:
# [1] = test system: HT29 RNF43 G659fs (RNF43 659mut, CRISPR-edited); assay: cell viability activity relative to DMSO (negative = inhibition); higher = more viable cells (less growth inhibition); details: 5 µM; 96 h
# Protocol: (§1)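 Broad Repurposing Library primary screen at a single dose of 5 uM. HT29 sg-Ctrl and HT29 RNF43 G659fs CRISPR-edited isogenic cells were seeded at 2500 cells/well in 384-well plates in duplicate and treated for 96 h. Viability was read by CellTiter-Glo and reported as % activity relative to DMSO, with MG132 as the positive control (negative = growth inhibition).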
# [2] = test system: HT29 sg-Ctrl (RNF43 wildtype); assay: as above; details: 5 µM; 96 h
# Protocol: as §1
SMILES,cell viability activity [1],cell viability activity [2]
COC(=O)C1=C(C)NC(C)=C(C(=O)OC2CCCN(Cc3ccccc3)C2)C1c1cccc([N+](=O)[O-])c1 (stereo not given),-85.8%,-85.6%
C=C1C(=O)CC2CC3OC3(C)CCC3OC3(C)C[C@H](OC(C)=O)C1C2(C)C (stereo not given in full),-28.6%,-25.5%
COc1cc(C(=O)N2CCC(N3CCN(C)CC3)CC2)ccc1Nc1ncc2c(n1)N(C)c1ccccc1C(=O)N2C,-56.1%,-57.3%
CCCCCCCCCCCCCCCC[N+](C)(C)Cc1ccccc1,-46.6%,-34.3%
COc1c(C)cnc(Cn2cc(C#CCC(C)(C)O)c3c(Cl)nc(N)nc32)c1C,-42.7%,-88.4%
Cc1noc2c1-c1ccccc1C(c1ccc(Cl)cc1)=N[C@H]2CC(N)=O,-53.9%,-57.7%
Clc1ccc(CSC(Cn2ccnc2)c2ccc(Cl)cc2Cl)cc1 (stereo not given),-38.7%,-29%
Oc1ccc(CC2NCCc3cc(O)c(O)cc32)cc1 (stereo not given),-63.7%,-66.3%
Cc1cccc(Nc2nc(-c3ccncc3)cs2)c1,-85.7%,-55.8%
Cc1cn([C@H]2C[C@H](N=[N+]=[N-])[C@@H](CO)O2)c(=O)[nH]c1=O,-29%,-2.51%
CCC[C@H](NC(=O)/C(C#N)=C/c1cccc(Br)n1)c1ccccc1,-95.3%,-92.4%
O=C(NC1CCN(CCCCC2(C(=O)NCC(F)(F)F)c3ccccc3-c3ccccc32)CC1)c1ccccc1-c1ccc(C(F)(F)F)cc1,-95.7%,-92.3%
CCCCC(=O)OCC(=O)[C@]1(O)Cc2c(O)c3c(c(O)c2[C@@H](O[C@H]2C[C@H](NC(=O)C(F)(F)F)[C@H](O)[C@H](C)O2)C1)C(=O)c1c(OC)cccc1C3=O,-48.2%,-25.4%
CCCCCCCC(=O)N[C@H](CN1CCCC1)[C@H](O)c1ccc2c(c1)OCCO2,-40.1%,-40.4%
Cc1cc(OCc2nnc(SC3CCCC3)n2-c2cccnc2)ccc1-c1ccc(S(C)(=O)=O)cc1,-86.4%,-74.8%
N#Cc1cc2c(OCC(O)CN3CCN(C(c4ccccc4)c4ccccc4)CC3)cccc2[nH]1 (stereo not given),-23.9%,-20.5%
Cc1ccc(S(=O)(=O)C=CC#N)cc1,-98.8%,-97.7%
O=C(Nc1ccncc1)Nc1ccc(-c2nc(N3CCOCC3)nc(N3C4CCC3COC4)n2)cc1,-64.5%,-36.2%
CS(=O)(=O)N1CCN(Cc2cc3nc(-c4cccc5[nH]ncc45)nc(N4CCOCC4)c3s2)CC1,-62.8%,-51.8%
CC(C)Nc1cc(-c2c[nH]c(C(=O)N[C@H](CO)c3cccc(Cl)c3)c2)c(Cl)cn1,-71.1%,-78.7%
N#CC1(c2ccc(NC(=O)c3cccnc3NCc3ccncc3)cc2)CCCC1,-45.5%,-22.7%
c1cc(Nc2cc(C3CC3)[nH]n2)nc(Nc2ccc3nc[nH]c3c2)n1,-29.4%,-65.9%
COc1cccc2c1C(=O)c1c(O)c3c(c(O)c1C2=O)C[C@@](O)(C(C)=O)C[C@@H]3O[C@H]1C[C@H](N)[C@H](O)[C@H](C)O1,-97.7% and -94% and -93.6%,-96.9% and -95.8% and -96%
CN[C@H]1CN(c2ccc3c(=O)c(C(=O)O)cn(-c4nccs4)c3n2)C[C@@H]1OC,-60.3%,-30.9%
COc1ccc(N(C)c2nc(C)nc3ccccc23)cc1,-59.2%,-68%

SMILES,cell viability activity [1],cell viability activity [2]
CC(C)c1cc(CNc2nc(Nc3cc(C4CC4)[nH]n3)cc(N3CCN(C)CC3)n2)on1,-86.1%,-84.3%
CCc1cccc(CC)c1NC(=O)N1Cc2[nH]nc(NC(=O)c3ccc(N4CCN(C)CC4)cc3)c2C1,-46.8%,-21.2%
CCc1cnn2c(NCc3ccc[n+]([O-])c3)cc(N3CCCC[C@H]3CCO)nc12,-88.2%,-84.3%
CC(C)/N=c1\cc2n(-c3ccc(Cl)cc3)c3ccccc3nc-2cc1Nc1ccc(Cl)cc1,-75.3%,-75.7%
CC(C)C[C@H](NC(=O)[C@H](CCc1ccccc1)NC(=O)CN1CCOCC1)C(=O)N[C@@H](Cc1ccccc1)C(=O)N[C@@H](CC(C)C)C(=O)[C@@]1(C)CO1,-97.1%,-96.6%
CC(C)Oc1ccc(C(=O)N[C@H](CNC(=O)CN(C)C)Cc2ccc(-c3cn4cccc([C@H](C)O)c4n3)cc2)cc1Cl,-54.6%,-59.4%
O=C(/C=C/c1cccc(S(=O)(=O)Nc2ccccc2)c1)NO,-88.3%,-73.9%
CSc1ccccc1Nc1nc(N2CCNCC2)nc2c(NCC3CC3)ncnc12,-95.8%,-94.6%
CCCCCCCCc1ccc(CCC(N)(CO)CO)cc1,-97.8%,-94.1%
COC(=O)[C@H]1[C@H]2C[C@@H]3c4[nH]c5cc(OC)ccc5c4CCN3C[C@H]2C[C@@H](OC(=O)c2cc(OC)c(OC)c(OC)c2)[C@@H]1OC,-26.1%,-40.7%
CCCCCCCC[N+](C)(C)Cc1ccccc1,-22.5%,-16.8%
CCCCCCCCCCCC[N+](C)(C)CCOc1ccccc1,-84.4%,-91.5%
CN1CCCN=C1COC(=O)C(O)(c1ccccc1)C1CCCCC1 (stereo not given),-55.3%,-50.3%
Cc1ccc(C(=O)N(CCCN)[C@@H](c2oc3cc(Cl)ccc3c(=O)c2Cc2ccccc2)C(C)C)cc1,-63.6%,-78.3%
O=C(c1cccc(Cl)c1F)N1CCN(Cc2cccc(Nc3nccs3)n2)CC1,-27.7%,-25.6%
Clc1ccc(Cn2c(CN3CCCC3)nc3ccccc32)cc1,-32.7%,11.6%
Cc1ncc(NC(=O)c2ccc(CN3CCN(C)CC3)c(C(F)(F)F)c2)cc1Nc1nccc(-c2cccnc2)n1,-33.9%,-49%
COc1cc2c(cc1OC)-c1cc3nc4ccccc4nc3n1C(C)(C)C2,-64.4%,-78.1%
Cc1c(C(=O)Nc2ccc(N3CCC(N4CCOCC4)CC3)c(C#N)c2)cnn1-c1ccc(Cl)cc1,-36.4%,-33.4%
O=C(O)C[C@H](O)C[C@H](O)/C=C/c1c(C2CC2)nc2ccccc2c1-c1ccc(F)cc1,-25.1%,-8.8%
Clc1ccc(COC(Cn2ccnc2)c2ccc(Cl)cc2Cl)cc1 (stereo not given),-23.9%,-14.6%
C/C=C1\NC(=O)[C@H]2CSSCC/C=C/[C@H](CC(=O)N[C@H](C(C)C)C(=O)N2)OC(=O)[C@H](C(C)C)NC1=O,-94.9%,-77.3%
CON(C)C(=O)N1N=C(c2cc(F)ccc2F)S[C@@]1(CCCN)c1ccccc1,-73.8%,-69.7%
COc1ccc(-c2cc3c(C)nc(N)nc3n([C@H]3CC[C@H](OCCO)CC3)c2=O)cn1,-94%,-84.6%
CC(C)c1ccc(NC(=O)Cn2cnc3c2c(=O)n(C)c(=O)n3C)cc1,-55.3%,-23.8%

SMILES,cell viability activity [1],cell viability activity [2]
Cc1nnc(C[C@@H]2C=C(c3ccc(Cl)cc3)c3ccccc3-n3c(C)nnc32)o1,-63.5%,-64.7%
C[C@H]1[C@H](OC(=O)CCC(=O)O)O[C@@H]2O[C@@]3(C)CC[C@H]4[C@H](C)CC[C@@H]1[C@@]24OO3,-42.8% and -37.2%,-35.1% and -16.8%
CNC(=O)c1nn(C)c2c1C(C)(C)Cc1cnc(Nc3ccc(N4CCN(C)CC4)cc3)nc1-2,-66.2%,-74.1%
CN(C)c1ccc(C(=C2C=CC(=[N+](C)C)C=C2)c2ccc(N(C)C)cc2)cc1,-96.3%,-89.3%
O=C(O)c1ccccc1-c1c2cc(I)c(=O)c(I)c-2oc2c(I)c(O)c(I)cc12,-23%,-16.3%
Nc1ncnc2c1c(-c1cccc(OCc3ccccc3)c1)cn2C1CC(CN2CCCC2)C1 (stereo not given),-48%,-56.6%
CC[C@H](C)[C@@H]([C@@H](CC(=O)N1CCC[C@H]1[C@H](OC)[C@@H](C)C(=O)N[C@@H](Cc1ccccc1)c1nccs1)OC)N(C)C(=O)[C@@H](NC(=O)[C@H](C(C)C)N(C)C)C(C)C,-55.7%,-43%
COc1cc(C(=O)NC2CCN(C)CC2)c(F)cc1Nc1ncc2c(n1)N(C1CCCC1)CC(F)(F)C(=O)N2C,-65.9%,-68.1%
CCS(=O)(=O)c1cccc(-c2cc(C(=O)NC3CCN(C)CC3)c(C)c3[nH]c4ncc(C)cc4c23)c1,-90.1%,-85.9%
COc1ccc(C[C@H](NC(=O)[C@H](C)NC(=O)CN2CCOCC2)C(=O)N[C@@H](Cc2ccccc2)C(=O)[C@@]2(C)CO2)cc1,-95.4%,-94.4%
CC(C)c1cc(-c2n[nH]c(=O)n2-c2ccc3c(ccn3C)c2)c(O)cc1O,-87.1%,-81.7%
O=C1/C(=C/c2ccccc2)C(NC2CCCCC2)c2ccccc21 (stereo not given),-91.7%,-74.6%
Cc1ccccc1N(C)C(=O)c1ccc([S+]([O-])c2nccs2)c([N+](=O)[O-])c1 (stereo not given),-49.2%,-22.7%
CCCCC(=O)O[C@H]1CC[C@H]2[C@@H]3CCc4cc(O)ccc4[C@H]3CC[C@]12C,-22.9%,-32.5%
CCCCC(CC)CNC(=N)NC(=N)NCCCCCCNC(=N)NC(=N)NCC(CC)CCCC (stereo not given),-90.6%,-88.4%
CCCCCCCC/C=C/CCCCCCCC(=O)OC[C@H]1O[C@@H](n2ccc(N)nc2=O)C(F)(F)[C@@H]1O,-42%,-51.8%
OCCn1cc(-c2ccc3c(c2)CC/C3=N\O)c(-c2ccncc2)n1,-29.3%,-39.2%
CCCCCCCCNC(C)C(O)c1ccc(SC(C)C)cc1 (stereo not given),-87.2%,-12.2%
Cn1cc(-c2ccc(S(=O)(=O)n3ccc(/C=C/C(=O)Nc4ccccc4N)c3)cc2)cn1,-62.6%,-63.3%
O=C(c1cn(Cc2cncn2Cc2ccc(Br)cc2)cc1-c1cccc2ccccc12)N1CCOCC1,-42.8%,-38.5%
C[C@H](Nc1ncnc2nc[nH]c12)c1cc2cccc(Cl)c2c(=O)n1-c1ccccc1,-24.4%,-24.3%
CC1NC(=O)C(N)CNC(=O)C(C2CCN=C(N)N2)NC(=O)/C(=C\NC(N)=O)NC(=O)C(CNC(=O)CC(N)CCCN)NC1=O (stereo not given),-29.5%,0.515%
CCN(CC)c1ccc(C(=C2C=CC(=[N+](CC)CC)C=C2)c2ccccc2)cc1,-97.7%,-97.2%
Nc1ccc(-c2ccc3ncc4ccc(=O)n(-c5cccc(C(F)(F)F)c5)c4c3c2)cn1,-63.8%,-42.1%
CC1=C(C(=O)OC2CCCCC2)C(c2ccc([N+](=O)[O-])cc2)C2=C(CC(C)(C)CC2=O)N1 (stereo not given),-27.1%,-15.6%
